ERb SRC1 inh: ER-beta (human) coactivator binding inhibition; TR-FRET ER-beta LBD / SRC1-Cy5 peptide binding; receptor agonist-loaded with 1 µM estradiol; 1.3% of 86,000 active; inhibition, % at 25.6 µM; AID 633; Q92731;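 active means compounds whose percent inhibition of the receptor-coactivator binding signal exceeds about 50% in the single-dose screen, limit read from the data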;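 further: 0% = receptor plus peptide wells without compound and 100% = peptide-only wells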
Candida biofilm: kills Candida albicans biofilms. AID 834. inhibition, % at 6 µM. C. albicans biofilm + clotrimazole, Alamar Blue. 0.14% of 85,000 active;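 active means inhibition above 20%; inactive means inhibition below 20%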;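 further: preformed 24 hr biofilms exposed to compound for 48 hr; 0% = biofilm without compound and 100% = blank killed by clotrimazole plus chlorhexidine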
HePTP inhibitor: inhibitors of human HePTP phosphatase | 0.64% of 110,000 active | inhibition, % at 20 µM | recombinant HePTP phosphatase activity, OD absorbance | P35236; in the data active means inhibition above about 50%;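 further: plate controls were vehicle for no effect and reference inhibitor for full effect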
Target sequence (P35236 whole entry, looked up): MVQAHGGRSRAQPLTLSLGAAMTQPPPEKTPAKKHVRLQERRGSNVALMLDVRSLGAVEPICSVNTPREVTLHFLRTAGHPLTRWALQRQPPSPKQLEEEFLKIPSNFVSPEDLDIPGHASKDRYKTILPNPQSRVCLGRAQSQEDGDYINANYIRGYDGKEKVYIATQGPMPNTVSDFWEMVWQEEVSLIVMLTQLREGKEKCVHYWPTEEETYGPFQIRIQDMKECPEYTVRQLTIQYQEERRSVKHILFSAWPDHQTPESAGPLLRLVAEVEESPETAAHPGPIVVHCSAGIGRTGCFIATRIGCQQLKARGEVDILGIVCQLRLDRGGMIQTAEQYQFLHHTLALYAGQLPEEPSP
ERa coact inh: blocks coactivator binding to human estrogen receptor alpha; TR-FRET ER-alpha LBD / SRC-1 peptide, estradiol-bound; AID 629; P03372; inhibition, % at 25.6 µM; 1.7% of 86,000 active; in the data active means inhibition above about 50%;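 further: 0% = receptor plus peptide control and 100% = peptide only without receptor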
Smad3 FoxH1 inh: Smad3 (human) transcription factor binding inhibition. P84022. TR-FRET Smad3/Dy647-FoxH1 peptide binding, europium anti-His. inhibition, % at 25 µM. 0.29% of 88,000 active. AID 630;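 active means compounds that reduce the energy-transfer binding signal between the protein and its labelled peptide by more than half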;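 further: 0% = Smad3 plus labelled peptide maximal FRET and 100% = peptide-only background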
Target sequence (P84022 whole entry, looked up): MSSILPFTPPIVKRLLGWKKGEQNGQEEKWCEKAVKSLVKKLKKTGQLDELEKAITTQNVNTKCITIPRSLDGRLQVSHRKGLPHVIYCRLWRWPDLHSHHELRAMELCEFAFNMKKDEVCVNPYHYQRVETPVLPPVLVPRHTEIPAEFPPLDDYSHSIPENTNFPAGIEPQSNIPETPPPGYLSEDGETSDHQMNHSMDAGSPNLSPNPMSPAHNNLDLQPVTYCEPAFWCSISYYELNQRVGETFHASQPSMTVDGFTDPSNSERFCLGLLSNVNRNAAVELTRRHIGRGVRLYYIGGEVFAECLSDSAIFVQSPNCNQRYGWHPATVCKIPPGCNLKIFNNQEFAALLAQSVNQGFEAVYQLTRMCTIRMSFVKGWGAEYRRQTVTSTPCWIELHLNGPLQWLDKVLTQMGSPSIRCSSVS
ERa SRC1 pot: ER-alpha (human) coactivator binding potentiation; P03372; TR-FRET ERalpha-LBD/SRC-Cy5 coactivator binding, 2 h; 100 = basal binding, no effect; coactivator binding (% of control), % at 25.6 µM; 1.3% of 86,000 active; AID 639; in the data active means activity above about 200%;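 further: binding measured in presence of low estradiol as agonist stimulus; 0% = peptide alone without receptor and 100% = receptor with peptide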
An asterisk follows results filed as active; . = not tested or not shown; ! = not confirmed by another sample; [ ] = another dose, or the depositor's remark. Shown are actives, neighbours in structure and some others; about 2.9% of the full set was active somewhere.

SMILES | ERb SRC1 inh | Candida biofilm | HePTP inhibitor | ERa coact inh | Smad3 FoxH1 inh | ERa SRC1 pot
N#Cc1cc2c(nc1SCC(=O)Nc1ccc(S(N)(=O)=O)cc1)CCC2 | . | . | -5.0 | . | . | .
Cc1cc(C(=O)COc2ccc3ccc(=O)oc3c2)c(C)n1Cc1cccs1 | 36.5 | 6.3 | 8.8 | 58.2*[fluorescence artefact?] | -19.8 | 347.1*[fluorescence artefact?]
N#Cc1ccsc1NC(=O)COC(=O)CCCSc1nc2ccccc2s1 | 6.6 | 5.3 | 7.9 | 9.6 | 12.9 | 99.5
COc1ccc(C(=O)CSc2nnc(-c3ccccc3)o2)cc1 | 5.4 | 7.5 | 5.0 | 21.8 | -89.1 | 90.4
CN(c1ccccc1C(=O)O)S(=O)(=O)c1ccc2c3c(cccc13)C(=O)N2 | 62.2* | -2.1 | 39.9 | 56.5* | -3.9 | 31.2
COc1ccccc1NC(=O)c1cccc(NC(=O)c2ccco2)c1 | -10.1 | 8.2 | 1.6 | 7.5 | -4.4 | 111.5
CCC(=O)Nc1cc(-c2nn(C)c(=O)c3ccccc23)ccc1OC | . | . | -6.6 | . | . | .
O=S(=O)(Nc1cccnc1Cl)c1ccc2c(c1)OCCO2 | 2.6 | 7.4 | . | 2.4 | 8.0 | 121.0
COc1ccc2oc(=O)c(C(=O)N(Cc3ccccc3)Cc3ccccc3)cc2c1 | . | . | -1.7 | . | . | .
CCc1nnc(NC(=O)C2Cc3ccccc3CN2S(=O)(=O)c2cccs2)s1 (stereo not drawn) | 27.3 | . | 0.8 | 55.2* | -0.3 | 79.8
Cc1nc(N2CCN(S(=O)(=O)c3ccc(F)cc3)CC2)c2c(C)c(C)sc2n1 | -1.0 | 7.9 | -1.3 | 5.2 | 1.3 | 111.5
O=C(Cc1ccc(Cl)cc1)Nc1ccc(-c2nc3ccccc3s2)cc1 | . | . | 6.0 | . | . | .
O=C(Cc1cccs1)Nc1ccc(-c2nnn(CC(=O)N3CCOCC3)n2)cc1 | 93.1* | 4.4 | 11.4 | 95.7*[fluorescence artefact?] | -4.4 | 15.8
Cc1ccc(-c2nn(CC(=O)Nc3ccc4c(c3)nc3n4CCOC3)c(=O)c3ccccc23)cc1 | 54.3*[fluorescence artefact?] | 2.6 | 22.6 | 66.8*[fluorescence artefact?] | -179.7 | 165.2
OC[C@H](S)CS | . | . | . | . | 85.7* | .
CCOC(=O)N1CCC(NC(=O)c2cnn3c(C(F)(F)F)cc(-c4cccc(OC)c4)nc23)CC1 | 51.2*[fluorescence artefact?] | 8.4 | 7.7 | 72.0*[fluorescence artefact?] | 22.9 | 182.8
COc1ccc(CNC(=O)CSc2nc(-c3ccccc3)cc(-c3cccs3)c2C#N)cc1 | 3.6 | 4.0 | . | 9.9 | -14.1 | 147.4
CCN(CC)C1=CC(=O)OC12CCCCC2 | 61.5* | -0.3 | 7.1 | -37.0 | 7.4 | 72.5
CCC(C(=O)NCc1ccco1)n1nc(-c2ccc(OC)cc2)ccc1=O (stereo not drawn) | 37.3 | . | 6.5 | 42.2 | -2.1 | 227.2*[fluorescence artefact?]
CCn1cc(C(=O)NC2CCc3ccccc32)c(=O)c2ccc(C)nc21 (stereo not drawn) | 15.1 | 0.5 | -2.0 | -9.7 | 8.5 | 425.0*[fluorescence artefact?]
CCOC(=O)c1c(C)oc2c1c1c(c3ccccc32)OCN(Cc2cccnc2)C1 | 38.5 | 5.9 | -1.7 | 34.3 | 1.2 | 138.6
COc1ccc(N2CC(C(=O)Nc3ccccc3C(=O)NCc3ccco3)CC2=O)cc1 (stereo not drawn) | -18.3 | -0.4 | 3.4 | 0.7 | -11.5 | 101.6
O=C(Cc1ccccc1)NC(NC(=O)Cc1ccccc1)c1cccc([N+](=O)[O-])c1 | . | . | 3.0 | . | . | .
O=C(Nc1ccc(N2CCCC2)cc1)C(Cl)c1ccccc1 (stereo not drawn) | 50.3* | 11.7 | . | 58.8* | 10.2 | 46.8
CCc1nnc(NC(=O)C2Cc3ccccc3CN2S(=O)(=O)c2ccc(C)cc2)s1 (stereo not drawn) | 6.8 | 1.0 | . | 1.2 | 11.2 | 89.4
SMILES | ERb SRC1 inh | Candida biofilm | HePTP inhibitor | ERa coact inh | Smad3 FoxH1 inh | ERa SRC1 pot
CC(=O)c1cccc(NC(=O)CN2C(=O)NC3(CCCCCCC3)C2=O)c1 | 31.2 | 0.3 | 8.5 | 56.6* | 10.0 | 68.6
O=C(Nc1ccc(Br)cn1)c1ccccc1F | . | . | 3.8 | . | . | .
COc1cccc(-c2nnc(NC(=O)Nc3ccc(Cl)c(Cl)c3)s2)c1 | . | . | 0.4 | . | . | .
COc1ccc(OC)c(NC2c3ncccc3C(=O)N2Cc2ccco2)c1 (stereo not drawn) | 13.1 | 2.9 | 1.1 | -4.4 | 6.5 | 52.7
CCOC(=O)C1=C(C)N(c2ccccc2)C(=O)C1CC(=O)Nc1ccc(C)cc1C (stereo not drawn) | . | . | 3.0 | . | . | .
CCOc1ccccc1NC(=O)c1c(NC(=O)c2ccccc2Cl)sc2c1CCCCC2 | . | . | 20.9 | . | . | .
CC(C)CC(=O)NC(NC(=O)CC(C)C)c1cccc([N+](=O)[O-])c1 | . | . | 55.6* | . | . | .
CC(C)CNC(=O)C(=O)Nc1cccc(Cl)c1Cl | . | . | 1.4 | . | . | .
O=[N+]([O-])c1cccc(-c2ncnn2-c2ccccc2)c1 | . | . | -4.9 | . | . | .
Cc1ccccc1NC(=O)C1CC(=O)N(c2ccc(Br)cc2)C1 (stereo not drawn) | . | . | -4.0 | . | . | .
CN=C1SC(CC(=O)Nc2ccc(C(C)=O)cc2)C(=O)N1C (stereo not drawn) | 70.9* | -1.9 | . | 79.4* | 0.3 | 51.8
Cc1cc(C(=O)CSc2nnc(-c3ccc(F)cc3)o2)c(C)n1CC1CCCO1 (stereo not drawn) | 14.8 | 6.5 | . | 40.8 | -37.6 | 228.7*[fluorescence artefact?]
O=C(CCC(=O)Nc1nnc(C2CCCCC2)s1)NCC1CCCO1 (stereo not drawn) | 61.3* | 6.6 | . | 62.5* | 80.7* | 202.7*[fluorescence artefact?]
COc1cccc2sc(NC(=O)/C=C/c3ccccc3)nc12 | . | . | 7.0 | . | . | .
OCn1c2ccc(Cl)cc2c2cc(Cl)ccc21 | . | . | -9.4 | . | . | .
CCCc1cc(-n2ccnc2)n2c(nc3ccccc32)c1C#N | 41.1 | 7.5 | 10.8 | 66.3* | 5.3 | 105.0
O=C1C=C/C(=N\S(=O)(=O)c2ccc(F)cc2)c2ccccc21 | . | . | -5.2 | . | . | .
NS(=O)(=O)c1ccc(-c2ccc(/C=C3/C(=O)NN(c4ccc(Br)cc4)C3=O)o2)cc1 | . | . | -3.1 | . | . | .
COc1cc(NC(=O)CN2CC(c3ccccc3)CC2=O)cc(OC)c1 (stereo not drawn) | -8.6 | 20.4* | -4.6 | -4.3 | 4.4 | 82.7
CCOc1ccc(C(=O)Nc2ccc(-c3nc4ccccc4o3)c(O)c2)cc1[N+](=O)[O-] | . | . | 103.6* | . | . | .
Cc1c(NS(=O)(=O)c2ccc3c(c2)OCCO3)cccc1-c1nc2cccnc2s1 | 4.7 | 7.5 | . | 13.0 | 1.1 | 243.9*[fluorescence artefact?]
Cc1nnc2sc(-c3ccc(NC(=O)c4ccc(-c5ccc(Cl)cc5Cl)o4)cc3)nn12 | 48.8 | 3.6 | . | 70.1* | -184.6 | 110.5
CC(C)c1nnc(NC(=O)CCC(=O)NCC2CCCO2)s1 (stereo not drawn) | -1.8 | 5.4 | 0.7 | -1.4 | -1.0 | 113.0
Cc1ccc2cc(C#N)c(N3CCCN(S(=O)(=O)c4ccccc4)CC3)nc2c1C | 54.7*[fluorescence artefact?] | 2.7 | . | 39.0 | 9.0 | 362.6*[fluorescence artefact?]
CC(C)C(=O)NC(C)C(c1cccs1)N1CCN(c2ccccc2)CC1 (stereo not drawn) | -14.8 | 10.4 | . | -21.1 | 5.8 | 97.6
SMILES | ERb SRC1 inh | Candida biofilm | HePTP inhibitor | ERa coact inh | Smad3 FoxH1 inh | ERa SRC1 pot
COc1cc(/C=N/N2CCN(Cc3ccc(Cl)cc3)CC2)cc(OC)c1OC(C)=O | . | . | -2.1 | . | . | .
CCOc1ccc(C(=O)Nc2ccc(NC(=O)c3ccco3)c(OC)c2)cc1[N+](=O)[O-] | . | . | 103.6* | . | . | .
Cc1ccccc1C(=O)Nc1cccc(-c2nnc(-c3ccccc3)o2)c1 | . | . | 10.3 | . | . | .
CCOC(=O)c1ccc(N2NC(=O)/C(=C/c3cc(OC)c(OC)cc3Br)C2=O)cc1 | . | . | 5.1 | . | . | .
Cc1noc(C)c1COC(=O)c1cc2c(C)nn(-c3ccc(F)cc3)c2s1 | 58.6*[fluorescence artefact?] | 5.5 | -5.7 | 74.1*[fluorescence artefact?] | 8.8 | 150.1
O=C1CCC(=O)N1c1cccc(-c2nc3ccccc3o2)c1 | -3.2 | 2.6 | -0.2 | -3.9 | -1.3 | 136.8
O=C(/C=C/c1ccccc1Cl)Nc1ccccc1[N+](=O)[O-] | . | . | 1.3 | . | . | .
O=C1C(N2CCOCC2)=C(n2nnc3ccccc32)C(=O)c2ccccc21 | -13.6 | 4.3 | . | -18.5 | 52.3* | 96.9

From PubChem
